{"source": "patent US20220289795", "about": "“EFFICIENT METHOD FOR PREPARING PPR PROTEIN AND USE OF THE SAME” (EditForce, Inc., published 2022)"}
{"biological_target": "T1, v3.1_PPR13 (Artificial Sequence)", "T1 chain": "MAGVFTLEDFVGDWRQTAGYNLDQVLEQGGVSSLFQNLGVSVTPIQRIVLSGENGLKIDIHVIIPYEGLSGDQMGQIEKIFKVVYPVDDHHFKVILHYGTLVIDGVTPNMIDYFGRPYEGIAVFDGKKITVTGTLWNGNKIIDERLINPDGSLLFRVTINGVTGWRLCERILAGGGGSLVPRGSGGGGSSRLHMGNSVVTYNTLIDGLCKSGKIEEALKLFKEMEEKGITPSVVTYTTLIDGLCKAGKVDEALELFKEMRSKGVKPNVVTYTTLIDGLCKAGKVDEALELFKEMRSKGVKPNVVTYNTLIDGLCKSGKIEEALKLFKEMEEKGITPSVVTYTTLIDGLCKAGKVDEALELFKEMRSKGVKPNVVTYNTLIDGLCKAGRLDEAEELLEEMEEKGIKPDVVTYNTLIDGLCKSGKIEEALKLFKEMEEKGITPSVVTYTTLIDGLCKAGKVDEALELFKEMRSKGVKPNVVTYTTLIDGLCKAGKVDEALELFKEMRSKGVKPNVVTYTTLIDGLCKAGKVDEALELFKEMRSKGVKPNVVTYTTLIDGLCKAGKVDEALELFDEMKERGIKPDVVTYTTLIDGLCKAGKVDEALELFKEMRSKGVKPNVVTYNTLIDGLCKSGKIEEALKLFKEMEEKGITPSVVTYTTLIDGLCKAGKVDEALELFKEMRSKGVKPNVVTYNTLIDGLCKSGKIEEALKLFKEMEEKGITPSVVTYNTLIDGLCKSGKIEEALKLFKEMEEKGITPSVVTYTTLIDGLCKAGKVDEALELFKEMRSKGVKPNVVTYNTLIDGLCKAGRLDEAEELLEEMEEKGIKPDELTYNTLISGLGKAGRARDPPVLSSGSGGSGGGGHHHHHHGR", "assay": "RPB-ELISA", "details": "tags: N-terminal luciferase, C-terminal 6xHis; label: 5'-biotin; ssRNA", "experimental": "RNA probes consisting of a designed 30-base sequence containing 18 bases of the target sequence and modified by biotinylation at the 5′ end (RNA_1, RNA_2, RNA_3, RNA_4, and RNA_5, SEQ ID NOS: 61 to 65) were synthesized (Grainer). To a streptavidin-coated plate (Thermo fisher), the 5′-end biotinylated RNA probes were added, reaction was allowed at room temperature for 30 minutes, and the plate was washed with a lysis buffer (20 mM Tris-HCl, pH 7.6, 150 mM NaCl, 5 mM MgCl₂, 0.5% NP-40, 1 mM DTT, 0.1% BSA). For background measurement, wells to which RNA was not added, but 100 μL of the lysis buffer, 1 μL of 100 mM DTT, and 1 μL of 40 unit/4 RNase inhibitor (Takara, 2313A) were added were also prepared. Then, 200 μL of a blocking buffer (20 mM Tris-HCl, pH 7.6, 150 mM NaCl, 5 mM MgCl₂, 0.5% NP-40, 1 mM DTT, 1% BSA) was added, and the plate surface was blocked at room temperature for 30 minutes. Then, 100 μL of E. coli lysate containing luciferase-fused PPR protein having a luminescence level of 1.5×10⁸ LU/μL was added to each well, and the binding reaction was allowed at room temperature for 30 minutes. The well was washed 5 times with 200 μL of a washing buffer (20 mM Tris-HCl, pH 7.6, 150 mM NaCl, 5 mM MgCl₂, 0.5% NP-40, 1 mM DTT). […] The background (luminescence signal value obtained with adding the PPR protein and without adding RNA) was subtracted from the luminescences of the samples to which a solution containing each RNA and PPR protein was added, and the obtained values were used as the binding powers between the PPR protein and RNA.\nBy using the V3.1 motif, PPR proteins for the same 23 kinds of target sequences were similarly prepared (SEQ ID NOS: 411 to 433 for the nucleotide sequences, and SEQ ID NOS: 434 to 456 for the amino acid sequences), and bindings of all the combinations were analyzed by using RPB-ELISA. The experimental method was the same as that used in Example 3.", "units": {"binding signal": "log2 luminescence"}}
{"sequence": "GGUUAGAGAUACAGUGUG", "binding signal": 20.6}
